Results taken from PubChem BioAssay (Tox21).
Values joined by “and” are separate entries in the source; they are usually repeats but may differ in a detail not shown here. Equal entries are not always repeated. Inconclusive results are not listed. More than one record can exist for a structure, and the calls need not agree. Active and inactive are the calls of the source. Calls come from the whole dose curve.

How the values were obtained:
[1] = molecular target: Acetylcholinesterase (Homo sapiens) (UniProt P22303); assay: Acetylcholinesterase (AChE) small molecule antagonists: colormetric cell-based qHTS assay (AID 1347395); note: nearly all actives have a fitted effect of over 30% in size; note: potency is the fitted concentration of half-maximal effect
In short: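 In this cell-based qHTS, attached SH-SY5Y cells were treated with test chemicals for 30 min, after which acetylthiocholine hydrolysis was followed by DTNB colour development over 90 min at 37 C.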

[2] = molecular target: Acetylcholinesterase (Homo sapiens) (UniProt P22303); assay: Acetylcholinesterase (AChE) small molecule antagonists: enzyme-based qHTS assay (AID 1347397); conditions: Potency: AChE enzyme activity inhibition; outcome: AChE enzyme activity inhibition; note: nearly all actives have a fitted effect of over 55% in size; note: potency is the fitted concentration of half-maximal effect
In short: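 Compound or DMSO vehicle was pin-transferred onto recombinant human AChE (50 mU/mL as dispensed) and left 30 min at room temperature. Acetylthiocholine with DTNB then started the reaction, read colorimetrically 10 min later.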

[3] = molecular target: Acetylcholinesterase (Homo sapiens) (UniProt P22303); assay: Acetylcholinesterase (AChE) small molecule antagonists: fluorescence cell-based qHTS assay (AID 1347398); conditions: Potency: AChE activity; outcome: AChE activity; note: nearly all actives have a fitted effect of over 50% in size; note: potency is the fitted concentration of half-maximal effect
In short: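 Using neuroblastoma SH-SY5Y cells as the enzyme source, test chemicals are preincubated 30 min at 37 C; AChE-driven acetylthiocholine cleavage is then quantified by thiocholine-dependent Thiolite Green fluorescence after 40 min at room temperature.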

[4] = molecular target: Acetylcholinesterase (Homo sapiens) (UniProt P22303); assay: Acetylcholinesterase (AChE) small molecule antagonists: enzyme-based qHTS assay with human liver microsomes (AID 1347399); conditions: Potency: qHTS inhibition; outcome: qHTS inhibition; note: nearly all actives have a fitted effect of over 60% in size
In short: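 Recombinant human AChE (50 mU/mL in the enzyme mix) and human liver microsomes (0.25 mg/mL final) were preincubated with compound and NADPH (0.25 mg/mL final) for 30 min at 37 C. Acetylthiocholine/DTNB was then added; thiocholine was read colorimetrically after 10 min at room temperature.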
% is set by controls: 0 for no effect and ±100 for the full control effect.

Chain of Acetylcholinesterase (Homo sapiens) (P22303 whole entry, looked up): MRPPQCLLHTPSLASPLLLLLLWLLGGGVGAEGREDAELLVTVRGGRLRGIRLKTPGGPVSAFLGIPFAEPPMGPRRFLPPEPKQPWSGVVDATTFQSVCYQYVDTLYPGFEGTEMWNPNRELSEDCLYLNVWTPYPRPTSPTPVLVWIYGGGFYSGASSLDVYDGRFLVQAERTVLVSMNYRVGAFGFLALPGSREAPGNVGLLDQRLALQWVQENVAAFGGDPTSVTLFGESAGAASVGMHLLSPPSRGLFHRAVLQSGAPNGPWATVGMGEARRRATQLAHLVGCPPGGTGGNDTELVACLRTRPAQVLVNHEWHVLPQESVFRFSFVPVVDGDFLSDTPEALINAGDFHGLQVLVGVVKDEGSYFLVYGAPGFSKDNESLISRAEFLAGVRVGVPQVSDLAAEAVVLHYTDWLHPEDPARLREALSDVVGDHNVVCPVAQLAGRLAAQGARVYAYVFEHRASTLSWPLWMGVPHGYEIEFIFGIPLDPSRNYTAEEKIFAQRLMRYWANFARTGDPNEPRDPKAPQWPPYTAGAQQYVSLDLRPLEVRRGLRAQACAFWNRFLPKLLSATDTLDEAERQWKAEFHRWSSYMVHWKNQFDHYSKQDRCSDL

CNCCCN1c2ccccc2CCc2ccccc21
inactive: Potency [1] | Potency [2] | Potency [3]

CC(C)c1ccc(C(C)C)cc1
inactive: Potency [1] | Potency [2] | Potency [3]

COc1cc(C)cc(O)c1
inactive: Potency [1] | Potency [2] | Potency [3]

Cc1cnc(C(=O)NCCc2ccc(S(=O)(=O)NC(=O)NC3CCCCC3)cc2)cn1
inactive: Potency [1] | Potency [2] | Potency [3]

COc1cc(NCc2ccc3nc(N)nc(N)c3c2C)cc(OC)c1OC
active: Potency [1] 8.71 µM | Potency [2] 30.9 µM | Potency [3] 3.09 µM

CC(O)C(CO)C(C)O (stereo not given)
inactive: Potency [1] | Potency [2] | Potency [3] | Potency [4]

CCCC(=O)c1cc(O)c(O)cc1O
inactive: Potency [1] | Potency [2] | Potency [3]

Oc1ccccc1C=NCc1ccccc1
inactive: Potency [1] | Potency [2] | Potency [3] | Potency [4]

O=C[C@H](O)[C@H](O)[C@H](O)CO
inactive: Potency [1] | Potency [2] | Potency [3] | Potency [4]

C=CC(C)CCCC(C)(C)O (stereo not given)
inactive and 25.2 µM (active): Potency [2]
inactive: Potency [4]
inactive and 28.3 µM (active): Potency [1]
inactive and 22.4 µM (active): Potency [3]

CNCCCC12CCC(c3ccccc31)c1ccccc12
inactive: Potency [1] | Potency [2] | Potency [3] | Potency [4]

N#[N+]c1ccc2c(S(=O)(=O)[O-])cccc2c1O
inactive: Potency [1] | Potency [2] | Potency [3]

CCc1ccc(CCOc2ccc(CC3SC(=O)NC3=O)cc2)nc1 (stereo not given)
inactive: Potency [1] | Potency [2] | Potency [3]

Cc1ccc(C(=O)O)o1
inactive: Potency [1] | Potency [2] | Potency [3]

CC1=C(C(=O)O)N2C(=O)[C@@H](NC(=O)[C@H](N)c3ccccc3)[C@H]2SC1
inactive: Potency [1] | Potency [2] | Potency [3]

O=C1c2c(O)ccc([N+](=O)[O-])c2C(=O)c2c([N+](=O)[O-])ccc(O)c21
active: Potency [1] 0.789 µM | Potency [2] 25 µM | Potency [3] 8.86 µM

NC=O
inactive: Potency [1] | Potency [2] | Potency [3]

CCn1nc(C(=O)O)c(=O)c2cc3c(cc21)OCO3
inactive: Potency [1] | Potency [2] | Potency [3]

OCc1cccnc1
inactive: Potency [1] | Potency [2] | Potency [3]

CCCCCC#CC(=O)OC
inactive: Potency [1] | Potency [2] | Potency [3] | Potency [4]

CN(C)C(=O)C1(N2CCCCC2)CCN(CC[C@@]2(c3ccc(Cl)c(Cl)c3)CN(C(=O)c3ccccc3)CCO2)CC1
active: Potency [1] 33.2 µM | Potency [2] 16.7 µM | Potency [3] 4.69 µM

C[N+]1(C)CCC(OC(=O)C(O)(c2ccccc2)C2CCCC2)C1 (stereo not given)
inactive: Potency [1] | Potency [2] | Potency [3]

C/C=C(\C)C(=O)OC/C=C(\C)CCC=C(C)C
inactive: Potency [1] | Potency [2] | Potency [3]

Cc1ccc(/C(=C\CN2CCCC2)c2ccccn2)cc1
inactive: Potency [1] | Potency [2] | Potency [3]

COCCOCCOC
inactive: Potency [1] | Potency [2] | Potency [3]

CC(C)(C)NC(=O)[C@@H]1C[C@@H]2CCCC[C@@H]2CN1C[C@@H](O)[C@H](Cc1ccccc1)NC(=O)[C@H](CC(N)=O)NC(=O)c1ccc2ccccc2n1
inactive: Potency [1] | Potency [2] | Potency [3]

CC[C@]1(O)C[C@@H]2CN(CCc3c([nH]c4ccccc34)[C@@](C(=O)OC)(c3cc4c(cc3OC)N(C)[C@H]3[C@@](O)(C(=O)OC)[C@H](OC(C)=O)[C@]5(CC)C=CCN6CC[C@]43[C@@H]65)C2)C1
inactive: Potency [1] | Potency [2] | Potency [3]

O=C1c2ccccc2C(=O)N1CCc1noc(-c2ccc(CN3CCCCCC3)s2)n1
active: Potency [1] 6.51 µM | Potency [2] 23.1 µM | Potency [3] 3.26 µM

COc1cc(Cc2cnc(N)nc2N)cc(OC)c1OC
inactive: Potency [1] | Potency [2] | Potency [3]

COC(=O)C1=C(C)NC(C)=C(C(=O)OC)C1c1ccccc1[N+](=O)[O-]
inactive: Potency [1] | Potency [2] | Potency [3]

O=C(O)c1cccc(C(=O)O)c1
inactive: Potency [1] | Potency [2] | Potency [3]

CC(C(=O)O)c1cccc(C(=O)c2ccccc2)c1 (stereo not given)
inactive: Potency [1] | Potency [2] | Potency [3]

C#C[C@]1(O)CC[C@H]2[C@@H]3CCC4=CC(=O)CC[C@@H]4[C@H]3CC[C@@]21CC
inactive: Potency [1] | Potency [2] | Potency [3]

CS(=O)(=O)c1ccc([C@@H](O)[C@@H](CF)NC(=O)C(Cl)Cl)cc1
inactive: Potency [1] | Potency [2] | Potency [3]

CCCCCSCCCCC
inactive: Potency [1] | Potency [2] | Potency [3] | Potency [4]

Cc1onc(-c2ccccc2Cl)c1C(=O)N[C@@H]1C(=O)N2[C@@H]1SC(C)(C)[C@@H]2C(=O)O
inactive: Potency [1] | Potency [2] | Potency [3]

O=CCCCC=O
inactive: Potency [1] | Potency [2] | Potency [3]

O=C(O)CCc1nc(-c2ccccc2)c(-c2ccccc2)o1
inactive: Potency [1] | Potency [2] | Potency [3]

CCCCC(CC)COCC1CO1 (stereo not given)
inactive: Potency [1] | Potency [2] | Potency [3] | Potency [4]

O[C@@H](c1cc(C(F)(F)F)nc2c(C(F)(F)F)cccc12)[C@H]1CCCCN1
inactive: Potency [1] | Potency [2] | Potency [3] | Potency [4]

Cc1c[nH]c(=O)[nH]c1=O
inactive: Potency [1] | Potency [2] | Potency [3] | Potency [4]

OC[C@H]1O[C@@H](OCCc2ccc(O)cc2)[C@H](O)[C@@H](O)[C@@H]1O
inactive: Potency [1] | Potency [2] | Potency [3] | Potency [4]

OCCN1CCN(CCCN2c3ccccc3C=Cc3ccccc32)CC1
inactive: Potency [1] | Potency [2] | Potency [3] | Potency [4]

CCO[Si](CCCN=C=O)(OCC)OCC
inactive: Potency [1] | Potency [2] | Potency [3] | Potency [4]

CC(C)c1ccccc1N
inactive: Potency [1] | Potency [2] | Potency [3] | Potency [4]

CNc1ncnc2nc[nH]c12
inactive: Potency [1] | Potency [2] | Potency [3] | Potency [4]

COc1ccc(OC(F)(F)F)cc1CN[C@H]1CCCN[C@H]1c1ccccc1
inactive: Potency [1] | Potency [2] | Potency [3] | Potency [4]

CC1CN(c2ccccc2)NC1=O (stereo not given)
inactive: Potency [1] | Potency [2] | Potency [3] | Potency [4]

CN(C)Cc1cc(CN(C)C)c(O)c(CN(C)C)c1
inactive: Potency [1] | Potency [2] | Potency [3] | Potency [4]

CC(C)(C)NCC(O)COc1ccccc1OCC1CCCO1 (stereo not given)
inactive: Potency [1] | Potency [2] | Potency [3] | Potency [4]

Cc1scc2c1N(C(=O)CN1CCN(C)CC1)c1ccccc1NC2=O
inactive: Potency [1] | Potency [2] | Potency [3] | Potency [4]

O=C1NC(c2ccccc2)(c2ccccc2)C(=O)N1COP(=O)(O)O
inactive: Potency [1] | Potency [2] | Potency [3] | Potency [4]

NC(N)=S
inactive: Potency [1] | Potency [2] | Potency [3] | Potency [4]

O=C(CC(C(=O)OC1CCCCC1)S(=O)(=O)O)OC1CCCCC1 (stereo not given)
inactive: Potency [1] | Potency [2] | Potency [3] | Potency [4]

O=C(Nc1ccc([N+](=O)[O-])cc1Cl)c1cc(Cl)ccc1O
inactive: Potency [1] | Potency [2] | Potency [3] | Potency [4]

CCC(C)c1cc([N+](=O)[O-])cc([N+](=O)[O-])c1OC(=O)OC(C)C (stereo not given)
inactive: Potency [1] | Potency [2] | Potency [3] | Potency [4]

O=c1[nH]c2ccc(Cl)cc2o1
inactive: Potency [1] | Potency [2] | Potency [3] | Potency [4]

O=C(CCCCC(=O)Nc1c(I)cc(I)c(C(=O)O)c1I)Nc1c(I)cc(I)c(C(=O)O)c1I
inactive: Potency [1] | Potency [2] | Potency [3] | Potency [4]

CCOC(=O)c1ccc(O)cc1
inactive: Potency [1] | Potency [2] | Potency [3] | Potency [4]

CCCCNc1ccc(NCCCC)c2c1C(=O)c1ccccc1C2=O
inactive: activity, negative = inhibition [1] -1.89% [at 23.6 µM] | activity change, negative = inhibition [2] -0.954% [at 23.6 µM] | activity change, negative = inhibition [3] 1.62% [at 23.8 µM] | activity change, negative = inhibition [4] -2.27% [at 23.6 µM]

CNS(=O)(=O)CCc1ccc2[nH]cc(C3CCN(C)CC3)c2c1
inactive: Potency [1] | Potency [2] | Potency [3] | Potency [4]

CCC(C)(C)C1CCC(OC)CC1 (stereo not given)
inactive: Potency [1] | Potency [2] | Potency [3] | Potency [4]

C=C(C)C(=O)OCCOP(=O)(O)OCCOC(=O)C(=C)C
inactive: Potency [1] | Potency [2] | Potency [3] | Potency [4]

C[Si](O[Si](C)(C)C)O[Si](C)(C)C
inactive: Potency [1] | Potency [2] | Potency [3] | Potency [4]
